Structures are written as SMILES. Among all 100,000 compounds or so, about 770 (0.77%) were called active. This excerpt belongs to a sample that is enriched for actives. A number with no mark means an inactive call. No stated cut-off is given here; in the data, active means inhibition above about 50%; inactive means the rest.

The term inhibition denotes the share of the control response that was lost under treatment.

The target in the assay is Gag-Pol polyprotein (Human immunodeficiency virus type 1 group M subtype B (isolate HXB2)) (UniProt P04585). As to the kind of experiment: RNase H inhibition, HIV 1 Gag Pol polyprotein, FRET biochemical assay, screening (AID 372). The note with it: HIV-1 RT RNase H, FRET RNA/DNA substrate fluorescence; at 10 µM; hits give high values.
With `O=C(Nc1ccc2c(c1)C(=O)c1ccccc1C2=O)c1cccc(F)c1`, the inhibition is 49%.

Regarding `COc1ccccc1CNC(=O)c1cccc(C)c1`, the inhibition is 2%.

Take `C=CCN1C(=O)/C(=C\c2ccc(-c3ccc(Br)cc3)o2)C(=O)NC1=S`: the inhibition is 32%.

For `COc1cc(OC)cc(C(=O)Nc2ccc3oc(-c4ccc(Cl)c(Cl)c4)nc3c2)c1`, the inhibition was 56% (active).

Take `O=C(Nc1ccc([N+](=O)[O-])cc1Cl)c1cccnc1`: the inhibition was 5%.

As for `Cc1ccc2nc(-c3ccc(NC(=S)NC(=O)c4ccc([N+](=O)[O-])cc4)cc3)oc2c1`, the inhibition is 50% (active).

As to `Cc1ccc2oc(-c3ccc(C)c(NC(=O)Cc4ccccc4)c3)nc2c1`, the inhibition was 18%.

`CC1=C(C(=O)OC2CCCC2)C(c2ccccc2Cl)NC(=O)N1C` (stereo not given): the inhibition is 5%.

As to `COc1ccc(S(=O)(=O)Nc2cccc(C(F)(F)F)c2)cc1`, the inhibition is 0%.

For the molecule `O=C1NC(=S)N(c2ccccc2F)C(=O)/C1=C/c1ccc(N2CCCC2)o1`, the inhibition was 14%.

Regarding `Cc1cc2nn(-c3ccc(Cl)cc3)nc2cc1NC(=O)c1ccc([N+](=O)[O-])cc1Cl`, the inhibition was 50% (active).

Turning to `Cc1ccc2nc(-c3sc(=S)n(-c4ccccc4)c3N)[nH]c2c1`, the inhibition was 21%.

With `Cc1ccc(C(=O)Nc2ccc(I)cc2)o1`, the inhibition was 0%.

As for `O=C(/C=C/c1cccc2ccccc12)Nc1ccc(Nc2ccccc2)cc1`, the inhibition is 25%.

Consider `O=C(COc1ccc(Cl)cc1)Oc1ccc2c(c1)oc(=O)c1ccccc12`, for which the inhibition was 54% (active).

Regarding `Cc1cc(/C=C2/C(=O)NC(=O)N(Cc3ccco3)C2=O)c(C)n1-c1ccc([N+](=O)[O-])cc1`, the inhibition was 14%.

As to `Cc1cccc(C)c1NC(=O)c1ccc(-c2ccc(Cl)cc2Cl)o1`, the inhibition is 28%.

`Cc1c(Cl)c(=O)oc2cc(OCC(=O)c3ccc(Cl)cc3)ccc12`: the inhibition was 50% (active).

For the molecule `Cc1ncc(CO)c(/C=N/Nc2ccccc2)c1O`, the inhibition was 13%.

As for `Cc1ccc(C(=O)NNC(=S)NC(C)(C)C)cc1`, the inhibition was 6%.

Turning to `COc1ccc(C2CC(=O)C3=C(C2)NC(C)=C(C(=O)OCCOc2ccccc2)C3c2cccc(Br)c2)cc1` (stereo not given), the inhibition was 6%.

As to `Cc1ccc(/C=C2\SC(=S)N(CCC(=O)Nc3ccc([N+](=O)[O-])cc3O)C2=O)cc1`, the inhibition was 52% (active).

Regarding `Cc1onc(-c2ccccc2Cl)c1C(=O)N1CCN(c2ccc(Cl)cc2[N+](=O)[O-])CC1`, the inhibition is 55% (active).

`CCOc1cc(/C=C2\SC(=S)N(c3ccc(F)cc3)C2=O)ccc1O`: the inhibition was 18%.

Take `O=C1NC(=O)N(c2cccc3ccccc23)C(=O)/C1=C/c1ccc(O)c(O)c1`: the inhibition is 22%.

`COC(=O)C1=C(C)N(c2ccccc2)C(=O)/C1=C\c1ccc(C(=O)OC)cc1`: the inhibition was 15%.

`O=S(=O)(Nc1cccc(F)c1)c1ccc2ccccc2c1`: the inhibition was 27%.

For the molecule `O=C(C[n+]1cccc(NC(=O)c2ccccc2)c1)c1ccc2c(c1)Cc1ccccc1-2`, the inhibition was 24%.

As for `C=CCNC(=O)CN(c1cccc(OC)c1)S(=O)(=O)c1ccccc1`, the inhibition was 0%.

Consider `COc1ccc(C(=O)Nc2sc3c(c2C(N)=O)CCCC3)cc1`, for which the inhibition is 17%.

As for `COc1ccc(C(=O)NC(=S)Nc2ccc(-c3nc4ccc(C)cc4o3)cc2)cc1[N+](=O)[O-]`, the inhibition is 54% (active).

As to `Cc1sc(NC(=O)c2ccc(F)cc2)c(C(N)=O)c1C`, the inhibition is 8%.

Regarding `O=C1/C(=C/c2cccc(O)c2)SC(=S)N1c1ccc(O)cc1`, the inhibition was 26%.

In the case of `COc1ccc(NC(=O)c2nn3c(C(F)(F)F)cc(-c4ccco4)nc3c2Cl)c(OC)c1`, the inhibition is 13%.

`Cc1ccc(Nc2cc(N3CCN(c4ccccc4Cl)CC3)c([N+](=O)[O-])cc2[N+](=O)[O-])cc1`: the inhibition is 13%.

On to `Cc1cc(C)cc(N(CC(=O)NCCSCc2ccc(Cl)cc2)S(C)(=O)=O)c1`, for which the inhibition is 57% (active).

In the case of `COCCCNC(=O)CN(c1ccc(OC)cc1OC)S(C)(=O)=O`, the inhibition is 9%.

As for `CCOc1cc(CN2CCN(c3ccccn3)CC2)ccc1O`, the inhibition is 15%.

Regarding `O=C(N=Nc1c(O)n(CN2CCCCC2)c2ccccc12)c1ccncc1`, the inhibition was 0%.

As to `CCc1c(C#N)c(N)nc(SCC(=O)c2ccc(C)cc2)c1C#N`, the inhibition is 13%.

Turning to `O=C(Nc1ncccc1Cl)C1CCCO1` (stereo not given), the inhibition is 18%.

On to `COc1ccc(/C(N)=N/OC(=O)/C=C/c2ccccc2)cc1`, for which the inhibition is 15%.

Take `C=CCN1C(=O)C(Cc2ccc(F)cc2)S/C1=N\N=C\c1ccco1` (stereo not given): the inhibition was 3%.

`O=C1NC(=Nc2cccc(Cl)c2Cl)S/C1=C\c1ccccc1`: the inhibition was 12%.

On to `CCCC1=C(C(=O)OCC)C(c2cccs2)C(C#N)=C(N)O1` (stereo not given), for which the inhibition was 56% (active).

In the case of `COc1ccc(C=Nc2ccc(C)c(F)c2)cc1OC`, the inhibition was 6%.

Take `O=C1/C(=C\c2ccc(O)cc2)SC(=S)N1c1ccc(Cl)cc1`: the inhibition is 36%.

Consider `O=C(Nc1ccc(-c2cc3ccccc3oc2=O)cc1)c1ccc(Cl)c(Cl)c1`, for which the inhibition is 0%.

In the case of `CCOC(=O)c1ccc(NC(=O)Cc2ccccc2OC)cc1`, the inhibition is 8%.

For the molecule `CCOc1ccccc1NC(=O)CN(c1ccc(C)c(Cl)c1)S(C)(=O)=O`, the inhibition was 8%.

As for `COc1ccc(Cl)cc1S(=O)(=O)Oc1ccc(OCc2ccccc2)cc1`, the inhibition was 53% (active).

On to `Cc1c(OCC(N)=O)ccc2c1oc(=O)c1ccccc12`, for which the inhibition is 47%.

Turning to `Cc1ccc(-c2ccccc2)n1-c1cccc2cccnc12`, the inhibition was 7%.

As for `CC1CCN(C2(O)C(=O)Nc3ccc(Br)cc32)CC1` (stereo not given), the inhibition was 14%.

Take `Cn1c(=O)c2[nH]c(N/N=C(/C#N)C(N)=O)nc2n(C)c1=O`: the inhibition is 8%.

For `Cc1ccc(/C=C2\SC(=S)N(CCC(=O)Nc3cc(Cl)cc(Cl)c3)C2=O)cc1`, the inhibition is 14%.

Regarding `S=C(NCCc1c[nH]c2ccccc12)Nc1ccc(Cl)c(Cl)c1`, the inhibition was 49%.

Regarding `COc1ccc(S(=O)(=O)N(CC(=O)Nc2ccc(C(N)=O)cc2)c2ccc(C)cc2)cc1OC`, the inhibition was 4%.

As to `CCSc1nnc(NC(=O)c2ccc(Cl)cc2)s1`, the inhibition is 4%.

In the case of `O=C(O)c1cc(NS(=O)(=O)c2ccc(NCCCN3CCOCC3)c([N+](=O)[O-])c2)cc(C(=O)O)c1`, the inhibition was 4%.
